Assay results: PubChem BioAssay (EPA / NIEHS)
Where “and” joins values, the source holds several entries; their conditions need not be identical. Identical values can stand only once. Inconclusive results are not listed. A structure can be active in one record and inactive in another. Calls of active or inactive are those of the source. How the source made its calls, unless noted: active means hit-call score of the fitted dose curve at least 0.9, where 1 is the maximum; inconclusive means response in the unintended direction; inactive means score below 0.9.

Legend:
[1] = CCTE_Mundy_HCI_iCellGluta_NOG_NeuriteLength: CCTE's Neurite Outgrowth Assay in iCellGluta cells for Neurite Length, Mundy Lab (AID 2284318)
In short: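 Automated high-content imaging of betaIII-tubulin (Alexa Fluor-488) and Hoechst-stained cells gave neurite length, normalized to the DMSO baseline.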

[2] = IUF_NPC1_cytotoxicity_72hr: Cytotoxicity Assessment at 72 hours in the Leibniz Research Institute for Environmental Medicine (IUF) Neural Progenitor Cell Proliferation Assay (NPC1) (AID 2284332);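 further: rising LDH signal means more cytotoxicity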
In short: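 Human fetal neural progenitor spheres (0.3 mm) in EGF/FGF proliferation medium, 37C, exposed 72 h without renewal. LDH release in supernatant read by resorufin fluorescence; gain of signal scored relative to dynamic range.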

[3] = CCTE_Mundy_HCI_iCellGluta_NOG_NeuriteCount: CCTE's Neurite Outgrowth Assay in iCellGluta cells for Neurite Count, Mundy Lab (AID 2284342);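 further: chemical exposure about 48 hours starting 2 hours after plating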
[4] = CCTE_Deisenroth_H295R-HTRF_384WELL_ESTRADIOL: CCTE's H295R-HTRF Assay Evaluation of Estradiol Concentration, Deisenroth Lab (AID 2284361; active means hit-call score of the fitted dose curve at least 0.9, where 1 is the maximum; inactive means score below 0.9); conditions: actives raise or lower the signal
In short: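 H295R cells exposed 48 h to chemicals at 0.001 - 100 uM final (nine points, triplicate); estradiol in conditioned medium measured by HTRF immunoassay, fitted bidirectionally versus DMSO. Viability by CellTiter-Glo on same plates.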

[5] = CCTE_Deisenroth_H295R-HTRF_384WELL_TESTOSTERONE: CCTE's H295R-HTRF Assay Evaluation of Testosterone Concentration, Deisenroth Lab (AID 2284373; active means hit-call score of the fitted dose curve at least 0.9, where 1 is the maximum; inactive means score below 0.9); conditions: actives raise or lower the signal
In short: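 Testosterone secreted into medium was quantified by direct HTRF immunoassay after a 48 h treatment of H295R adrenocortical cells (nine concentrations, 0.001–100 uM final). Gain or loss fitted relative to DMSO; CellTiter-Glo viability read on same plates.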

[6] = CCTE_Deisenroth_H295R-HTRF_384WELL_CTOX: Cytotoxicity Assessment in CCTE's H295R-HTRF Assay, Deisenroth Lab (AID 2284380)
In short: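 H295R adrenocortical carcinoma cells plated 24 h, then exposed 48 h to nine-point series 0.001–100 uM final, triplicate, n=5. ATP measured by CellTiter-Glo 2.0 luminescence on same plates after medium collection; loss versus DMSO.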

[7] = system: SERPINA7 (gene 6906); assay: CCTE_GLTED_hTBG: CCTE's human Thyroxine-binding Globulin (TBG) Inhibition Assay, Great Lakes Toxicology and Ecology Division (GLTED) Lab (AID 2284343);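 further: active chemicals lower fluorescence versus DMSO baseline by displacing probe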
In short: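 Human TBG incubated 2 h with test chemical; displacement of ANSA probe read by fluorescence, 380 nm excitation/475 nm emission. Loss of signal relative to DMSO.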

[8] = CCTE_Deisenroth_5AR_NBTE_donor: CCTE's 5alpha-reductase NanoBRET Target Engagement Assay […], Deisenroth Lab (AID 2284319; active means hit-call score of the fitted dose curve at least 0.9, where 1 is the maximum; inactive means score below 0.9); conditions: actives raise or lower the signal
In short: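 SRD5A2-NanoLuc, HEK293T, 20 h expression. Chemical 10 nM - 29.9 uM, 8 conc, duplicate; 3 h preincubation + 2 h testosterone tracer. Nano-Glo substrate plus extracellular NanoLuc inhibitor; donor lum 460 nm. DMSO baseline, bidirectional fit.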

[9] = CCTE_Deisenroth_5AR_NBTE_acceptor: CCTE's 5alpha-reductase NanoBRET Target Engagement Assay - Autofluorescence Screen, Deisenroth Lab (AID 2284321; active means hit-call score of the fitted dose curve at least 0.9, where 1 is the maximum; inactive means score below 0.9;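 further: compound fluorescence in the acceptor channel under 460 nm excitation flags autofluorescence artifacts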); conditions: actives raise or lower the signal
In short: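 Chemicals diluted to a nominal 100 uM in DMSO were scanned at 460 nm excitation. Samples were read in three independent runs (n=3). Gain or loss of acceptor signal was fitted relative to DMSO.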

[10] = system: SRD5A2 (gene 6716); assay: CCTE_Deisenroth_5AR_NBTE_ratio: CCTE's 5alpha-reductase NanoBRET Target Engagement Assay - Ratio, Deisenroth Lab (AID 2284322; active means hit-call score of the fitted dose curve at least 0.9, where 1 is the maximum; inactive means score below 0.9); conditions: actives raise or lower the signal
In short: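 HEK293T transiently expressing SRD5A2-NanoLuc; cells exposed to chemical (8-point, 10 nM - 29.9 uM) for 5 h total, testosterone tracer added for final 2 h. NanoBRET acceptor/donor ratio (650/460 nm), bidirectional fit vs DMSO.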

[11] = TAMU_PeakParms_SingleDonor1434_Asystole: Texas A&M University (TAMU) 1.5-hr Human Induced Pluripotent Stem Cell (iPSC)-derived Cardiomyocytes Calcium (Ca+2) Flux Assay for Cardiotoxicity: Asystole (quiescence of beating) (AID 2284328)
In short: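 Donor 1434 iPSC-cardiomyocytes exposed 90 min at 37C, 5% CO2, to 0.2, 1, 10 and 100 uM in 0.5% DMSO. Ca2+ dye fluorescence gave average peak frequency; POD is EC95, a 95% beat-rate drop versus controls.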

[12] = system: IYD (gene 389434); assay: CCTE_GLTED_hIYD: CCTE's human Iodotyrosine Deiodinase (xIYD) Inhibition Assay, Great Lakes Toxicology and Ecology Division (GLTED) Lab (AID 2284317);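 further: cell-free human IYD enzyme made in baculovirus insect cells; iodide freed from monoiodotyrosine measured by cerium arsenite color change at 420 nm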
In short: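 hIYD: baculovirus-expressed human IYD deiodinated monoiodotyrosine for 3 h with test chemical; free iodide was measured by Sandell-Kolthoff absorbance at 420 nm and normalized to MNT and DMSO/NaOH controls.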

[13] = system: TTR (gene 7276); assay: CCTE_GLTED_hTTR_0.5uM: CCTE's human Transthyretin (hTTR) Inhibition Assay, with 0.5uM TTR, Great Lakes Toxicology and Ecology Division (GLTED) Lab (AID 2284320; active means hit-call score of the fitted dose curve at least 0.9, where 1 is the maximum; inactive means score below 0.9)
In short: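 Cell-free displacement assay in which human TTR at 0.5 uM was incubated with test chemical for 2 h. Displacement of the ANSA probe was read by fluorescence at 380 nm excitation/475 nm emission. Loss of signal was fitted in the positive direction versus DMSO.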

[14] = VALA_TUBIPS_Antagonist_CellCount: Viability Assessment in the VALA Sciences human iPS-derived Endothelial Tubule Formation (TUBIPS) Antagonism Assay (AID 2284335)
[15] = VALA_MIGHUV1_ScratchOnly_WoundArea: VALA Sciences human Umbilical Vein Endothelial Cell Migration (MIGHUV) Assay, Area of Scratch Wound Inhibited Recovery (AID 2284336)
In short: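 HUVEC monolayers (9000 cells/well) were scratched after 24 h, dosed within 30 min (six concentrations, triplicate, 0.1% DMSO), allowed 24 h recovery, then fixed. Hoechst-stained nuclei in the wound imaged; cytochalasin D as reference.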

[16] = VALA_TUBIPS_Agonist_CellCount: Viability Assessment in the VALA Sciences human iPS-derived Endothelial Tubule Formation (TUBIPS) Agonism Assay (AID 2284338)
[17] = Tanguay_ZF_120hpf_MO24: Oregon State University Tanguay Lab 24 Hour Post-fertilization zebrafish Assay for Mortality (AID 2284389; active means hit-call score of the fitted dose curve at least 0.9, where 1 is the maximum; inactive means score below 0.9)
In short: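 Dechorionated wild-type zebrafish embryos, 1 per well, statically exposed from 6 hpf at 28C, 0.64% DMSO final. Mortality scored as binary present/absent at 24 hpf by brightfield microscopy, relative to DMSO.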

[18] = Tanguay_ZF_120hpf_DP24: Oregon State University Tanguay Lab 24 Hour Post-fertilization zebrafish Assay for Delayed Development (AID 2284390; active means hit-call score of the fitted dose curve at least 0.9, where 1 is the maximum; inactive means score below 0.9)
In short: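 Dechorionated 5D wild-type zebrafish embryos exposed statically from 6 hpf, one per well, 0.64% DMSO final, 28 C, sealed and dark. Developmental progression scored at 24 hpf by brightfield as binary present/absent; dead embryos excluded.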

[19] = Tanguay_ZF_120hpf_CRAN: Oregon State University Tanguay Lab 120 Hour Post-fertilization zebrafish Assay for Craniofacial Malformation (AID 2284397; active means hit-call score of the fitted dose curve at least 0.9, where 1 is the maximum; inactive means score below 0.9)
In short: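 Dechorionated Tropical 5D wild-type zebrafish embryos, one per well, were statically exposed from 6 to 120 hpf at 28C in 0.64% DMSO, with 5uM trimethyltin chloride as positive control. Craniofacial malformation was scored present/absent by brightfield microscopy, relative to DMSO.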

For `CNC(=O)CSP(=S)(OC)OC`, the outcome [1] was “inactive”, the outcome [2] was “inactive” and the outcome [3] was “inactive”. For the same compound, the outcome [4] was “inactive”, the outcome [5] was “inactive” and the outcome [6] was “inactive”.

For `CCN(CC)C(=O)SCc1ccc(Cl)cc1`, the AC50 [7] was 22.4 µM (active).

With `CCC(C)(NC(=O)c1cc(Cl)c(C)c(Cl)c1)C(=O)CCl` (stereo unspecified) the outcome [8] was “inactive”, the outcome [9] was “inactive” and the outcome [10] was “inactive”.

With `CC(C)OC(=O)Nc1cccc(Cl)c1` the AC50 [7] was 34.7 µM (active).

With `CN1CSC(=S)N(C)C1` the outcome [11] was “inactive”.

In the case of `CCOCN(C(=O)CCl)c1c(C)cccc1CC`, the outcome [12] is reported as “inactive” and the outcome [11] is reported as “inactive”.

In the case of `ClC1C(Cl)C(Cl)C(Cl)C(Cl)C1Cl` (stereo unspecified), the outcome [8] is reported as “inactive”, the outcome [9] is reported as “inactive” and the outcome [10] is reported as “inactive”. For the same compound, the outcome [11] was “inactive”.

With `CC(C)N(C(=O)COc1nnc(C(F)(F)F)s1)c1ccc(F)cc1` the outcome [1] was “inactive”, the outcome [2] was “inactive” and the outcome [3] was “inactive”.

In the case of `O=C1c2ccccc2C(=O)N1SC(Cl)(Cl)Cl`, the outcome [8] is reported as “inactive”, the outcome [9] is reported as “inactive” and the outcome [10] is reported as “inactive”.

In the case of `CCCN(CCC)c1c([N+](=O)[O-])cc(C(F)(F)F)cc1[N+](=O)[O-]`, the outcome [8] is reported as “inactive”, the outcome [9] is reported as “inactive” and the outcome [10] is reported as “inactive”. For the same compound, the AC50 [7] was 5.16 µM (active).

In the case of `CC(C)(C)C(O)/C(=C\c1ccc(Cl)cc1Cl)n1cncn1` (stereo unspecified), the AC50 [7] is reported as 30.8 µM (active).

With `CC1(c2ccc(Oc3ccccc3)cc2)OC(=O)N(Nc2ccccc2)C1=O` (stereo unspecified) the outcome [1] was “inactive”, the outcome [8] was “inactive” and the outcome [9] was “inactive”. The AC50 [10] was 9.91 µM (active), the outcome [2] was “inactive” and the outcome [3] was “inactive”.

In the case of `Oc1ccc(Cl)cc1Cc1ccccc1`, the AC50 [7] is reported as 1.07 µM (active).

For `COP(=S)(OC)Oc1ccc(SC)c(C)c1`, the AC50 [7] was 12 µM (active).

In the case of `O=S1OCC2C(CO1)C1(Cl)C(Cl)=C(Cl)C2(Cl)C1(Cl)Cl` (stereo unspecified), the AC50 [1] is reported as 8.78 µM (active), the outcome [8] is reported as “inactive” and the outcome [9] is reported as “inactive”. The outcome [10] was “inactive”, the outcome [11] was “inactive” and the outcome [2] was “inactive”. For the same compound, the AC50 [3] was 23 µM (active).

With `O=S(=O)(O)C(F)(F)C(F)(F)C(F)(F)C(F)(F)C(F)(F)C(F)(F)C(F)(F)C(F)(F)F` the AC50 [12] was 59 µM (active) and 90.4 µM (active), the outcome [12] was “inactive” and the outcome [1] was “inactive”. The AC50 [13] was 489 nM (active) and 455 nM (active), the AC50 [2] was 3.31 µM (active) and the outcome [2] was “inactive”. The outcome [14] was “inactive”, the outcome [15] was “inactive” and the outcome [16] was “inactive”. For the same compound, the outcome [3] was “inactive”, the outcome [17] was “inactive” and the outcome [18] was “inactive”. For the same compound, the AC50 [19] was 32.7 µM (active) and 91 µM (active).

In the case of `CCCN(CCOc1c(Cl)cc(Cl)cc1Cl)C(=O)n1ccnc1`, the outcome [12] is reported as “inactive”, the outcome [8] is reported as “inactive” and the outcome [9] is reported as “inactive”. For the same compound, the outcome [10] was “inactive”, the AC50 [4] was 0.00173 µM (active) and the AC50 [5] was 0.322 µM (active). The outcome [6] was “inactive”.

In the case of `O=C(NC(=O)c1c(F)cccc1F)Nc1ccc(OC(F)(F)C(F)OC(F)(F)F)c(Cl)c1` (stereo unspecified), the AC50 [7] is reported as 25 µM (active).

In the case of `CC1(C)C(C=C(Cl)Cl)C1C(=O)OC(C#N)c1ccc(F)c(Oc2ccccc2)c1` (stereo unspecified), the AC50 [1] is reported as 9.9 µM (active), the outcome [1] is reported as “inactive” and the outcome [2] is reported as “inactive”. The AC50 [3] was 22.3 µM (active) and the outcome [3] was “inactive”.

For `C[C@H]1[C@H](c2ccc(Cl)cc2)SC(=O)N1C(=O)NC1CCCCC1`, the AC50 [7] was 2.63 µM (active).

With `CCC(C)Nc1c([N+](=O)[O-])cc(C(C)(C)C)cc1[N+](=O)[O-]` (stereo unspecified) the outcome [8] was “inactive”, the outcome [9] was “inactive” and the outcome [10] was “inactive”. For the same compound, the AC50 [7] was 22.3 µM (active).

In the case of `C#CCN1C(=O)COc2cc(F)c(N3C(=O)C4=C(CCCC4)C3=O)cc21`, the AC50 [7] is reported as 8.38 µM (active).
